Measurements reported in PubChem BioAssay AID1346378 (National Center for Advancing Translational Sciences (NCATS), 2018).
Several values for one entry are separate records, joined by “and”; a condition that tells them apart may be missing. Identical values can stand only once. The whole screen tested about 420,000 compounds, of which about 540 (0.13%) were called active. Cut-off read from the data, not from the text of the source: active = activity change below about -50%; inconclusive = mostly about -30% to -49%; inactive = weaker than that. For the sample, actives were picked, then their nearest neighbours and some compounds at random. The source holds several records for some structures; these can differ, active in one and inactive in another.

Molecular target: Phosphatidylinositol 4-kinase type 2-alpha (Homo sapiens) (UniProt Q9BTU6)
Assay: qHTS for small molecular inhibitors of PI4K2A;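 note: -100% = wells without enzyme as full effect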
Conditions: purified PI4K2A, ADP-Glo luminescence, 1 h; at 76.9 µM, stronger effect = lower value
Text: The phosphatidylinositol 4-phosphate (PI4P) is emerging as a key regulator of lipid transfer in ER-membrane contact sites. The four different phosphatidylinositol 4-kinase (PI4K) enzymes generate PI4P in different membrane compartments supporting distinct cellular processes many of which are crucial for the maintenance of cellular integrity but also hijacked by intracellular pathogens. The goal of this screening project is to search for small molecular inhibitors of PI4K2A based on a high throughput screening strategy.The ADP-Glo assay was used as a starting point to develop a miniaturized version for HTS applications. To implement the HTS screen, the PI4K ADP-Glotrade mark Kinase assay (Promega, V9102) was miniaturized for the 1536-well format used at NCGC.
For the robotic screening, the ADP-Glo assay using the ADP-Glotrade mark Kinase Assay kit from Promega was miniaturized and optimized on 1536-well white solid bottom plates (Greiner Bio-one). The substrate, 1.2 mM PI, prepared in the assay buffer (40mM Tris pH7.5, 20mM MgCl2, 1mM EGTA, 0.4% Triton X-100, 0.5mM DTT, 0.5mg/ml BSA) and PI4K2A enzyme, diluted also in the assay buffer to 4ug/mL, were dispensed onto the plates in equal volumes (1microl/well), pinned with 23 nL/well tested compounds or control followed by dispensation of 1microl/well 300microM ATP. The plates were incubated for one hour. Then, 2 µL/well of ADP-Glo reagent was added and incubated for 40 minutes. Next, 4microL/well of Kinase Detection Buffer was added to the plates and incubated for additional 40 minutes. All incubation steps were performed at ambient temperature. The resulting luminescence signal was measured on Viewlux plate reader (PerkinElmer). Adenosine, a partial non-specific inhibitor, was used as a positive control at 100microM final concentration to assess the assay's quality and plate-to-plate reproducibility. We also used "no enzyme" control to gauge the assay's maximal potential inhibition (IC100).

Phosphatidylinositol 4-kinase type 2-alpha (Homo sapiens), sequence (Q9BTU6 whole entry, looked up): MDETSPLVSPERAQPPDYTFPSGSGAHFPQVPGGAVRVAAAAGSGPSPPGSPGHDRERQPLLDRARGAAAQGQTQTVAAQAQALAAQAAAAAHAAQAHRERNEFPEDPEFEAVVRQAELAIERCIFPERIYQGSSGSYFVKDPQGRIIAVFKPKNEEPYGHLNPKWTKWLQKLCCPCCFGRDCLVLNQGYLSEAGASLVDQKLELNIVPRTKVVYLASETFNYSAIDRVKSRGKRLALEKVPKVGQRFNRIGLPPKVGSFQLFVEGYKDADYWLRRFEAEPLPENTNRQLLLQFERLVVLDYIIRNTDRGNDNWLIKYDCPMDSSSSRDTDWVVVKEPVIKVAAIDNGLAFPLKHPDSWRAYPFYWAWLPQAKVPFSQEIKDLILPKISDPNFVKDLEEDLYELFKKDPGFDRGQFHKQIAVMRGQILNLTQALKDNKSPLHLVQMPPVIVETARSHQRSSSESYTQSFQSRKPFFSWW

Activity change, negative = inhibition, active:
O=c1ccc2c(-c3ccccc3S(=O)(=O)O)c3ccc(O)c(O)c3oc-2c1O -68%, Cc1n[nH]c(=O)nc1N/N=C/c1cccs1 -51.8%, Nc1c(C(=O)O)cnn1-c1ccccc1 -60.3%, Cc1nonc1C(=O)N/N=C/c1ccc(O)cc1 -107%, Cc1[nH][nH]c(=O)c1C(c1ccc2c(c1)OCO2)c1c(C)[nH][nH]c1=O -66.9%, O=C(COC(=O)c1ccccc1)c1ccc2c(c1)OCCO2 -52.5%, Cn1c(-c2ccco2)nc2cc3ccccc3cc21 -59.4%, N#Cc1c(N2CCCCC2)nc(N)c2c(N)nc(SCC(=O)O)cc12 -59.8%, O=C1CSC(=S)N1/N=C/c1ccc(O)c([N+](=O)[O-])c1 -62.1%, O=C1/C(=C\c2ccc([N+](=O)[O-])cc2)CS(=O)(=O)C/C1=C/c1ccc([N+](=O)[O-])cc1 -53%

Activity change, negative = inhibition, -14.9% (inactive) and -50.4% (active):
O=C(Nc1ccc(C(=O)O)c(O)c1)c1ccccc1

Activity change, negative = inhibition, inactive:
O=c1cc(-c2ccccc2)[nH]c2nc(Cl)ccc12 3.68%, Cc1ccccc1NC(=O)c1cc2c([nH]c1=O)CC(C)(C)CC2=O -0.508%, CCOC(=O)c1ccc(NC(=O)Cn2cc(S(=O)(=O)Cc3ccccc3F)c3ccccc32)cc1 -0.867%, CCc1ccc(NC(=O)c2cnc3c(-c4ccccc4)c(C)nn3c2C)cc1 0.0021%, CCOc1ccccc1CNC(=O)C1CCCN(S(=O)(=O)c2ccc3c(ccn3C)c2)C1 (centres undefined) 2.73%, COc1cccc(C(=O)NC(=O)Nc2ccc(-c3cc(C(F)(F)F)nn3-c3ccccc3)cc2)c1 -3.82%, CCOc1ccc(NC(=O)Cn2c(=O)n(CCCC(=O)NCc3ccc4c(c3)OCO4)c(=O)c3ccccc32)cc1 -1.29%, Cc1ccc(-n2ncc3c(N4CCC(C(N)=O)CC4)ncnc32)cc1 -0.0422%, COc1ccc(C2CC(=O)Nc3c2c(=O)nc2c(C)cccn32)cc1OC (centres undefined) -1.68%, COc1ccc(-c2cc(C(=O)NC(Cc3c[nH]c4ccccc34)C(=O)O)c(C)o2)cc1OC (centres undefined) -4.82%, CSc1ccccc1N1CCN(CCCCCC(=O)NC2CCCc3ccccc32)CC1 (centres undefined) 3.17%, Cc1ccc(C(=O)NCCSc2c(C)[nH]c3ccccc23)cc1C -0.18%, O=C(OCCN1CCOCC1)c1cccnc1Nc1cccc(C(F)(F)F)c1 1.58%, COc1cccc(C(=O)Nc2ccc(-c3cc(C(F)(F)F)nn3-c3ccccc3)cc2)c1 4.36%, COc1ccc(-c2nnc(SCC(=O)Nc3ccc(C(C)C)cc3)nc2-c2ccc(OC)c(OC)c2)cc1OC 0.608%, CC(C)(C)c1ccc(OCC(=O)N2CCC(c3nc4ccccc4s3)CC2)cc1 -3.91%, CCN(C(=O)Cn1cc(S(=O)(=O)N2CCN(c3ccccc3F)CC2)c2ccccc2c1=O)c1ccc(C)c(C)c1 -1.44%, CCOC(=O)c1cc2c(=O)n3ccccc3nc2n(CCCOC)c1=NC(=O)C(C)(C)Oc1ccc(Cl)cc1 -2.85%, O=C(CC1Oc2ccccc2NC1=O)NCc1ccc(F)cc1 (centres undefined) -3.94%, Cc1ccc(NC(=O)Cn2cnc3nc4c(cc3c2=O)CCCC4)cc1Cl 2.6%, Nc1[nH][nH]c(=O)c1N=Nc1ccc2c(c1)OCO2 -6.7%, CCOC(=O)c1c(C)[nH]c(C)c1S(=O)(=O)N1CCC(C(=O)Nc2ccc(C)c(Cl)c2)CC1 0.586%, CCOC(=O)c1ccc(N2C(=O)c3[nH]nc(-c4ccccc4)c3C2c2ccc(C(C)C)cc2)cc1 (centres undefined) 4.25%, CCCCOc1ccc(C(=O)Nc2cccc(-c3nc4ccccc4o3)c2C)cc1 -4.4%, Cc1ccc(C(=O)Nc2ccccc2F)cc1S(=O)(=O)N1CCOCC1 -6.24%, CCOc1ccc(NC(=O)CSc2c3c(nc4ccccc24)CCCC3)cc1 -3.16%, CCCCOc1ccc(CN2C(=O)C(=O)c3cc(Br)cc(C)c32)cc1OC 13%, CCCCC12CN3CC(C)(CN(C1)C3c1ccc(O)c(OC)c1)C2=O (centres undefined) 0.484%, C=CC(=O)Nc1ccc(Nc2ccnc(Nc3ccc(N4CCN(C)CC4)cc3)n2)cc1 -9.48%, CCc1ccc(/C=N/NC(=O)c2nnn(-c3nonc3N)c2CN2CCc3ccccc32)cc1 2.23%, CN(C)c1cccc(C(=O)Nc2nc3ccc(S(=O)(=O)NC(C)(C)C)cc3s2)c1 0.225%, CC1(C)OC[C@@H](COC(=O)CCc2ccc(OC[C@@H](O)CNCCNC(=O)N3CCOCC3)cc2)O1 2.53%, C[C@@H]1CCC[C@H](C)N1CCCC(O)(c1ccccc1)c1ccccn1 (some centres undefined) -1.64%, CC(=O)c1ccc(NC(=O)COc2ccccc2-c2nc(-c3ccccc3)no2)cc1 -0.609%, N#CCCN(C(=O)COC(=O)c1ccc2c(c1)OCCO2)c1ccccc1 3.66%, Cc1ccc(-n2nc(C)c(C(=O)O)c2-n2cccc2)cc1 3.8%, CC(C)C[C@H](NC(=O)[C@H](O)[C@H](N)Cc1ccccc1)C(=O)O -0.0848%, O=C1CCCc2cc(S(=O)(=O)N3CCCC(C(=O)NCc4ccccc4)C3)ccc2N1 (centres undefined) -5.19%, Nc1ncnc2c1cnn2C1CC(O)C(CO)O1 (centres undefined) -25.1%, CC1CC2C3CCC4=CC(=O)C=C[C@]4(C)[C@@]3(F)[C@@H](O)C[C@]2(C)[C@@]1(O)C(=O)CO (some centres undefined) 2.22%, Oc1ccc(Cn2cc[nH]c2=S)cc1 2.19%, Cc1cc(NS(=O)(=O)c2ccc3oc(=O)c4ncn(C)c4c3c2)ccc1Br 3.97%, NC1CCN(O)C1=O (centres undefined) 0.196%, Cc1cccc(C)c1NC(=O)c1ccc(N)cc1 2.75%, O=C(Cn1c(=O)n(Cc2cccs2)c(=O)c2cccnc21)Nc1ccc(F)cc1 -2.3%, COC(=O)c1cc(Cl)c(NC(C)=O)cc1OC -2.22%, CO[C@]1(NC(=O)CSC(F)F)C(=O)N2C(C(=O)O)=C(CSc3nnnn3CCO)CO[C@H]21 -0.764%, CCCc1nn2c(=O)cc(COC(=O)c3ccc(NC(=O)C(C)Oc4ccccc4)cc3)nc2s1 (centres undefined) -2.75%, O=C(COc1cccc(F)c1)Oc1ccc(C(=O)c2ccccc2)cc1 -2.11%, CC(C)(C)OC(=O)N1CCC(c2c(C(=O)Nc3ccc4c(c3)OCO4)cnn2-c2ccccc2)CC1 -3.37%, COC(=O)c1nc(Cl)c(Cl)nc1N 2.02%, C=CC1(C)CC(=O)C2(O)C(C)(O1)C(OC(C)=O)C(O)C1C(C)(C)CCC(O)C12C (centres undefined) -8.1%, CN[C@@H]1[C@@H](O)[C@@H](O[C@@H]2[C@H](O)[C@H](O[C@H]3OC(CN)=CC[C@H]3N)[C@@H](N)C[C@H]2N)OCC1(C)O (some centres undefined) 3.62%, CCc1ccc(CN(Cc2ccco2)C(=O)COc2ccc(Cl)c(C)c2)cc1 -7.93%, COC(=O)/C=C(/C)N -1.85%, COC(=O)c1ccc(OC)c(Cn2c(=O)n(Cc3ccccc3)c(=O)c3c2c2cc(OC)ccc2n3C)c1 4.84%, Cc1ccc2onc(CC(=O)N3CCN(c4ccc(Cl)cc4)CC3)c2c1 2.89%, O=C(Nc1c(C(=O)N2CCN(c3ccc(F)cc3)CC2)oc2ccccc12)c1ccco1 -1.83%, CN(Cc1ccccc1)C(=O)c1cn(C)c2ccc(S(=O)(=O)N(C)C3CCCCC3)cc2c1=O 2.24%, CC(C)CNc1ncnc2c1nnn2C 1.45%, CCCOC(=O)c1c(NC(=O)c2cc3nc(-c4ccc(OC)cc4)cc(C(F)(F)F)n3n2)sc2c1CCCC2 -1.38%, CCCn1c(=O)c2[nH]c(-c3ccc(OCC(=O)NCCN)cc3)nc2n(CCC)c1=O -1.34%, COc1ccc(-c2cc(=O)oc3cc(OC(C)C(=O)NCC4CCC(C(=O)O)CC4)ccc23)cc1 (centres undefined) -0.472%, O=C(CSc1cn(CC(=O)N2CCOCC2)c2ccccc12)Nc1ccccc1 -0.303%, Cc1ccc(-c2cn3c(n2)sc2cc(C(=O)NCCCc4ccccc4)ccc23)cc1 -1.39%, COc1ccccc1N1CCN(C2C(=O)c3ccccc3N2C(C)=O)CC1 (centres undefined) 2.81%, CCOc1ccccc1NC(=O)Cn1c(=O)n(-c2cccc(C)c2)c(=O)c2c1c1cc(OC)ccc1n2C 5.68%, O=C(NCC(c1cccnc1)N1CCc2ccccc21)c1cccc(C(F)(F)F)c1 (centres undefined) -0.743%, COc1ccccc1CNC(=O)CCn1c(=O)c2ccccc2n(CC(=O)Nc2ccc(Br)cc2F)c1=O 2.55%, CC(=O)c1c(C)n(S(=O)(=O)c2ccc(Cl)cc2)c2ccc(NS(=O)(=O)c3ccc(Cl)cc3)cc12 2.95%, CCCCOc1ccc(C(=O)N2CC(=O)Nc3ccc(Br)cc3C2c2ccc(F)cc2)cc1 (centres undefined) 0.252%, CCOc1ccccc1NC(=O)CN1CCN(S(=O)(=O)c2ccc(Br)cc2)CC1 -3.13%, CC(=O)c1ccc(NC(=O)c2nc3nc(C)cc(C(F)F)n3n2)cc1 0.438%, COc1ccc(C(=O)NCC(c2ccc(N(C)C)cc2)N2CCc3ccccc32)c(OC)c1 (centres undefined) 0.413%, O=C1COc2ccc(C(=O)COC(=O)c3ccccc3Cl)cc2N1 1.21%, CCOC(=O)c1cccc(NS(=O)(=O)c2cc(-c3cnc(C)o3)ccc2OC)c1 -9.3%, CCC1=Nc2cc(C(=O)NCC(C)c3ccccc3)ccc2Sc2ccc(C)cc21 (centres undefined) -0.814%, CCOC(=O)c1c(C)[nH]c(C)c1S(=O)(=O)NCC(=O)NCc1cccc(C)c1 -4.08%
